The structures appear in SMILES notation. “And” between values parts separate entries of the source, which are not always exact repeats. Equal values may be shown once. The whole screen tested about 330,000 compounds, of which about 4,400 (1.3%) were called active. For the sample, actives were picked, then their nearest neighbours and some compounds at random. Unmarked numbers belong to inactive results.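 Rule for the calls: active = growth inhibition of the mutant yeast at or above 50%; inactive = the rest.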

A short description of the assay: growth inhibitors of tim23-1 mutant yeast, primary screen, luminescence, uHTS (AID 463212).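 Note: temperature-sensitive mutant grown at 25 °C; plate controls were DMSO-treated mutant yeast for no effect and medium wells lacking yeast for full effect.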 Conditions: S. cerevisiae tim23-1 growth, BacTiter-Glo luminescence, 24 h; at 20 µM; hits give high values.
As for `CC[C@]1(C(=O)OC)[C@H]2C(=O)N(Cc3ccccc3)C(=O)[C@H]2[C@H]2CN=C(SCc3ccc(Cl)cc3)N21`, the inhibition (in general, the drop in the measured response relative to a control, in per cent) is 53.5% (active). Consider `O=C1[C@@H](c2ccccc2)[C@@H](c2ccccc2)N1c1cccnc1`, for which the inhibition is 70.3% (active). As for `CC(=O)Nc1ccc(S(=O)(=O)NC2(C(F)(F)F)C(=O)Nc3c2c(=O)[nH]c(=O)n3Cc2ccccc2)cc1` (stereo not given), the inhibition is 3.06%.

In the case of `CCOC(=O)Cc1ncccc1C(=O)Nc1ccc(OC)cc1`, the inhibition is -4.31%. `COc1cccc(N(CC(=O)NC2CCCCCC2)S(=O)(=O)c2ccccc2)c1`: the inhibition is 11.3%. In the case of `COc1ccc(/C=C(\C#N)C(=O)ONC2=NCCCCC2)cc1`, the inhibition was 68.2% (active).

As for `O=C(Oc1ccc([N+](=O)[O-])cc1)c1ccc2ccccc2n1`, the inhibition was 69.8% (active).

Turning to `CC(=O)c1ccc(S(=O)(=O)NCCC(=O)N2CCN(c3ccccn3)CC2)cc1`, the inhibition was 12.9%. In the case of `CC(Oc1cccc(NC(=O)c2cccs2)c1)C(=O)c1ccccc1` (stereo not given), the inhibition is 34.3%. With `Cc1cc(C)cc(NC(=O)N2CCCCCCC2)c1`, the inhibition was 27.5%. Then `N#Cc1ccc(C(c2ccc(C#N)cc2)n2cncn2)cc1`, with 9.59%; and `CCc1nnc(NS(=O)(=O)c2ccc(NC(=S)NC(=O)/C=C/c3cccs3)cc2)s1`, with 96.1% (active); and `Nc1nonc1-n1nnc(C(=O)N/N=C/c2c[nH]c3ccccc23)c1-c1ccccc1`, with 14.8%. Turning to `CC/C(=N\NC(=S)NC(C)C)c1ccc(OC(F)F)cc1`, the inhibition is 30.3%.

With `O=C(c1ccccn1)c1ncc(C(F)(F)F)cc1Cl`, the inhibition is 3%. With `CCOC(=O)Cc1cc(=O)[nH]c(/N=C(\N)Nc2ccc(OC)cc2)n1`, the inhibition was -4.74%. `O=C(Oc1cccc(O)c1)C1CCCCC1`: the inhibition is 25.1%. As to `Cc1ccc(-c2ccc(/C=N/NC(=O)CN3CCOCC3)o2)cc1[N+](=O)[O-]`, the inhibition is 55.9% (active). In the case of `C=CCn1c(P(C)(=O)O)nc2ccccc21`, the inhibition is 5.79% and -9.61%. As to `Cc1csc(NC(=O)c2ccc(C)s2)n1`, the inhibition is 17%. As to `COc1ccc(/C(O)=C2/C(=O)C(=O)N(CC3CCCO3)C2c2ccc(OC)c(OC)c2)cc1` (stereo not given), the inhibition was -1.19%. On to `O=C(/C(=C/c1cccc(Cl)c1)c1nc2ccccc2[nH]1)c1ccccc1`, for which the inhibition is 44.9%. Then `O=c1nc2s/c(=C\c3ccco3)c(=O)n2nc1Cc1ccccc1`, with 65.5% (active); and `COc1ccc(OCC(=O)Nc2ccc(NC(=O)c3ccco3)c(C)c2)cc1`, with 16.1%. `COC(=O)[C@@]1(C)[C@H]2C(=O)N(Cc3ccccc3)C(=O)[C@H]2[C@H]2CN=C(SCC3CC3)N21`: the inhibition is 28.2%. Turning to `O=C(CCS(=O)(=O)Cc1ccccc1F)NCCCN1CCCCC1`, the inhibition was -8.7%. `O=C(N/N=C/c1cccc(Br)c1)c1ccc(N2CCCC2=O)cc1`: the inhibition was 12.3%.

As to `C(=N/N1CCN(c2ccccc2)CC1)/c1cccs1`, the inhibition is 15.3%.

Regarding `Cc1c(Br)ccc(NC(=O)COc2ccccc2C(N)=O)c1C`, the inhibition was 3.99%. Regarding `O=C(CSc1ncn[nH]1)Nc1ccc(Br)cc1Br`, the inhibition was -3%. Then `S=C(NNC(=S)NC1CC2C=CC1C2)NC1CC2C=CC1C2` (stereo not given), with 6.32%; and `COC(=O)CSC1=C(C#N)C(c2ccccc2OC)C(C(=O)OC)C(=O)N1` (stereo not given), with 12.9%. Then `COc1ccccc1NS(=O)(=O)c1ccc(C)c(C(=O)NNC(=O)c2csc(N3CCOCC3)n2)c1`, with -7.58%; and `COc1ccc(C2CC(c3ccc(C)cc3)Nc3ncnn32)cc1` (stereo not given), with 27.1%. Then `Cc1ccccc1C1=N/C(=C/c2cccnc2)C(=O)O1`, with 51.8% (active); and `CCOC(=O)C1CSC(CC(=O)Nc2ccc(OCC)cc2)C(=O)N1` (stereo not given), with 4.52%; and `O=C(/C=C/c1ccc(N2CCOCC2)cc1)c1ccccc1`, with 35.2%. `CC(Oc1ccc2c(-c3ccccc3)cc(=O)oc2c1)C(=O)NC(Cc1c[nH]c2ccccc12)C(=O)O` (stereo not given): the inhibition is 21%.

In the case of `Cc1ccc(Oc2cnn(-c3ccccc3)c(=O)c2Br)cc1`, the inhibition was 55.2% (active). Consider `CC1C(=O)C(C)C(c2ccc(O)cc2)NC1c1ccc(O)cc1` (stereo not given), for which the inhibition is 0.501%.

With `COc1cnc(-c2ccccn2)nc1Oc1ccc(C(C)(C)C)cc1`, the inhibition is 41.2%. For the compound `COc1ccc(-c2cc(C)nc3nc(N)nn23)cc1`, the inhibition was 8.84%.

For the compound `Cc1cccc(NC(=O)c2ccc([N+](=O)[O-])o2)c1`, the inhibition was 7.53%. On to `Cc1cc(C)cc(C(=O)OCC(=O)NCCNC(=O)COC(=O)c2cc(C)cc(C)c2)c1`, for which the inhibition was 2.3%. Take `CC1=C(C(=O)OCC2CCCCC2)C(c2ccc(F)cc2)NC(=O)N1` (stereo not given): the inhibition was 23.5%.

For the compound `CSc1ccccc1OCc1cc(C(=O)N2C[C@H]3CC[C@H]2C3)no1`, the inhibition is 18.7%. As to `O=C(NCc1ccc2c(c1)OCO2)C1CCCN(S(=O)(=O)c2cccs2)C1` (stereo not given), the inhibition is 7.36%.

On to `S=C(NCCCc1ccccc1)Nc1ccc(Br)cc1`, for which the inhibition is 62.8% (active). Regarding `CC[C@]12c3[nH]c4ccc(Cl)cc4c3CCN1C(=O)[C@@H](CC(=O)NCCN1CCOCC1)C[C@@H]2C(=O)N1CCN(C(=O)C2CC2)CC1`, the inhibition was 24.7%. In the case of `Cc1cc(C(=O)OC(C)C(=O)NC2CCCCC2C)c(C)o1` (stereo not given), the inhibition was -5.23%. Turning to `O=[N+]([O-])c1ccc2oc(-c3cccc(O)c3)nc2c1`, the inhibition is 29.8%. With `COc1cccc(CN2CCN(Cc3ccc4cccc(F)c4n3)CC2CCO)c1` (stereo not given), the inhibition is 6.61%.

Consider `O=c1oc(-c2ccccc2NS(=O)(=O)c2ccc(Cl)cc2)nc2ccccc12`, for which the inhibition was 59.8% (active).

On to `CC1CCN(C(=S)c2ccc(-c3ccc(Cl)cc3Cl)o2)CC1`, for which the inhibition is 17.6%. Then `C[C@@H]1C(c2ccc(F)cc2)=NN(c2ccc(Br)cc2)[C@H]1C(=O)N1CCOC1=O`, with 61.2% (active). For `Cc1ccc2nc(Nc3ccccc3O)nc(-c3ccccc3)c2c1`, the inhibition is 24.4%. `O=C(Nc1nc(-c2ccco2)c(-c2ccco2)s1)c1ccco1`: the inhibition is 69.5% (active). On to `CCc1ccc(C2C(C#N)=C(N)N(N3CCOCC3)C3=C2C(=O)CC(C)(C)C3)s1` (stereo not given), for which the inhibition is 5.14%. Then `Cc1cc(C)cc(OCC(=O)Nc2cc(NC(=O)COc3cc(C)cc(C)c3)cc(C(=O)O)c2)c1`, with 1.96%; and `COc1ccc(C(=O)ON=C2c3ccccc3-c3ccccc32)cc1OC`, with 0.197%.

Source of the values: PubChem BioAssay AID463212 (Sanford-Burnham Center for Chemical Genomics, 2010).
